Screening results (PubChem)
In the library only some 4.7% were active in any assay of this set; here they are far more common.
VHR inh abs: VHR1 phosphatase inhibitors, primary screen, biochemical, absorbance, uHTS; inhibition, % at 13.3 µM; actives 0.52% (n = 290,000); recombinant VHR phosphatase, pNPP absorbance; AID 1654, 2009; in the data active = inhibition above about 50%
Target sequence (P51452 whole entry, looked up): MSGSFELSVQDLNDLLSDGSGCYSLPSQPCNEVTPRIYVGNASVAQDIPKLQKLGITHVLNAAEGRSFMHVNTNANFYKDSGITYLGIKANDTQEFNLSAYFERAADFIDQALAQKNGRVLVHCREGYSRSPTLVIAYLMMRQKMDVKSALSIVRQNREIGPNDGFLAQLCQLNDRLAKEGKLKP
RecA splice inh: Mtb RecA intein splicing inhibitors, primary screen, biochemical, fluorescence, HTS; Protein RecA (Mycobacterium tuberculosis (strain ATCC 25618 / H37Rv)), P9WHJ3; cell-free RecA intein splicing; inhibition, % (test concentration not listed); actives 0.75% (n = 290,000); AID 2221, 2009; in the data active = inhibition above about 30%;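 also: 0% = vehicle wells and 100% = reference inhibitor control wells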
FBA Mtb inh: Mtb FBA enzyme inhibitors, primary screen, biochemical, fluorescence, strain H37Rv; AID 588726, 2011; inhibition, % at 1 µM; purified M. tuberculosis FBA, fluorescence read-out; actives 2.3% (n = 360,000); Fructose-bisphosphate aldolase (Mycobacterium tuberculosis (strain ATCC 25618 / H37Rv)), …; in the data active = inhibition above about 27%;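 also: 0% = vehicle and 100% = reference inhibitor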
Target sequence (P9WQA3 whole entry, looked up): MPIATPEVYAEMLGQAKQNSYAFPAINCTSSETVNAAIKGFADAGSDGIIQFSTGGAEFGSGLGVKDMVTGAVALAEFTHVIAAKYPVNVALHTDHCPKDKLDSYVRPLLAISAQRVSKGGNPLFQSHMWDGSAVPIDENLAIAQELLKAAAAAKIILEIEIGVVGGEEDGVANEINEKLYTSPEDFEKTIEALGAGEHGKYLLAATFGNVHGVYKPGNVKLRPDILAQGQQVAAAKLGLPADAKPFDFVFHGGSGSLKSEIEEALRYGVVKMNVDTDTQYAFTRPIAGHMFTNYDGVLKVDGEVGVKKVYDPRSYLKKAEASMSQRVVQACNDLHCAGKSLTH
SARS 3CLpro inh: SARS-CoV 3CLpro protease inhibitors, primary screen, biochemical, quenched FRET | Replicase polyprotein 1ab (Severe acute respiratory syndrome coronavirus), P0C6X7 | recombinant SARS-CoV 3CLpro, quenched FRET peptide cleavage | actives 0.14% (n = 290,000) | inhibition, % at 6 µM | AID 1706, 2009; in the data active = inhibition above about 12%
GDH-TPI counter-1: GDH-TPI coupling enzyme inhibitors, primary screen, artefact control for M. tuberculosis FBA inhibitor project, biochemical, absorbance, full deck. inhibition, % at 4.8 µM. actives 1.2% (n = 360,000). GDH-TPI coupled enzyme counterscreen, NADH absorbance. AID 588335, 2011;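 also: 0% = DMSO wells and 100% = wells lacking the enzyme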
CCHF vOTU inh-1: CCHFV vOTU protease inhibitors, primary screen, biochemical, Pep-AMC substrate, fluorescence. actives 0.55% (n = 370,000). Crimean-Congo hemorrhagic fever virus L polyprotein viral ovarian tumor (vOTU) protease …. inhibition, % at 11.5 µM; also: 0% = vehicle wells with enzyme and 100% = no enzyme wells
GFP chromo cs: counter-screen: blocks GFP chromophore formation, dose response, counter-screen, biochemical, fluorescence, homogeneous. shares compounds with RecA splice inh. cell-free GFP chromophore formation. EC50, µM. actives 83% (n = 2,100). AID 434968, 2010; call rule not given here
Mtb FBA confirm: M. tuberculosis aldolase blockers, biochemical, fluorescence, strain H37Rv, confirmation | inhibition, % at 1 µM | actives 78% (n = 5,600) | purified M. tuberculosis FBA, fluorescence read-out | AID 651616, 2012 | shares compounds with FBA Mtb inh; in the data active = inhibition above about 27%;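 also: 0% = vehicle wells and 100% = reference inhibitor wells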
GDH-TPI counter-2: GDH-TPI coupling enzyme inhibitors, artefact control for M. tuberculosis FBA inhibitor project, biochemical, fluorescence, high throughput. shares compounds with FBA Mtb inh. GDH-TPI coupled enzyme counterscreen. inhibition, % at 1 µM. actives 81% (n = 5,600); in the data active = inhibition above about 10%
CCHF vOTU inh-2: CCHFV vOTU protease inhibitors, confirmation, biochemical, Pep-AMC substrate, fluorescence; shares compounds with CCHF vOTU inh-1; actives 17% (n = 1,900); Recombinant CCHFV vOTU; inhibition, % at 11.5 µM
* hit, by the source's call; · = no result shown; + = active, no number. Rule as the data show it, unless noted: active = inhibition above about 30%; inactive = the rest.

SMILES | VHR inh abs | RecA splice inh | FBA Mtb inh | SARS 3CLpro inh | GDH-TPI counter-1 | CCHF vOTU inh-1 | GFP chromo cs | CCHF vOTU inh-2 | others
O=c1[nH]c(N2CCOCC2)cc2ccccc12 | · | 69* | 45* | · | 0 | 5 | 24* | · | Mtb FBA confirm=144*;GDH-TPI counter-2=100*
CCc1ccc([C@@H]2C[C@H]3[C@@H](CN2S(=O)(=O)c2ccc(C)cc2)C(=O)C[C@@H](c2ccc(Cl)cc2)N3S(=O)(=O)c2ccc(C)cc2)cc1 | · | · | 1 | · | · | 11 | · | ·
COc1ccc(CCNC(=O)CSc2nnc(CNC(=O)c3cc(OC)c(OC)c(OC)c3)o2)cc1OC | 10 | -1 | -2 | 5 | 1 | 11 | · | ·
CC(=O)OCCCNc1cc(SCc2ccco2)c2nonc2c1[N+](=O)[O-] | 8 | 78* | -4 | 6 | 17 | 55* | 14* | -18
Cc1ccc(S(=O)(=O)Nc2ccc(O)c3ccccc23)c(C)c1 | 7 | 97* | 2 | 12 | -3 | 66* | 0.23* | -19
O=C(C1=C(O)C(=O)N(CCN2CCOCC2)C1c1ccc(F)cc1)c1cccs1 (stereo unspecified) | -16 | 2 | 0 | 0 | 2 | -3 | · | ·
CCc1ccc(N2C(=O)CN(Cc3cccs3)C2=S)cc1 | 7 | 0 | 2 | 1 | -18 | -14 | · | ·
Cc1nc2c(=O)n(C)c(=O)nc-2n(C)n1 | -3 | 98* | -12 | 6 | 1 | 102* | 0.12* | 99*
COc1ccc2c(c1O)-c1c(OC)c(OC)cc3c1[C@H](C2)N(C)CC3 | · | · | 4 | · | 10 | 4 | · | ·
CCN(CC)S(=O)(=O)c1cc(NC(=O)CN2C(=O)NC3(CCCc4ccccc43)C2=O)ccc1C (stereo unspecified) | -7 | 3 | -1 | 0 | 1 | 11 | · | ·
CCOC(=O)c1ccc2ncc(C(=O)OCC)c(NCc3ccco3)c2c1 | 15 | 0 | 62* | 3 | 18 | -41 | · | · | Mtb FBA confirm=8;GDH-TPI counter-2=1
CC1=NN(c2ccc(N)cc2)C(=O)C1 | -23 | 74* | 1 | 1 | 11 | 57* | 2.9* | -9
CCO/C=C1/C(=O)N(C)C(=O)c2cc(OC)ccc21 | 27 | 85* | 3 | 0 | 0 | 78* | >38 | 77*
COc1ccccc1NC(=O)c1cc(N)cc(C(=O)Nc2ccccc2OC)c1 | · | 0 | 0 | · | 7 | 4 | · | ·
COc1cc(NC(C)CCCN)c2ncccc2c1 (stereo unspecified) | · | 90* | -1 | · | 9 | 104* | 13* | 81*
COc1cc2sc3ccc(C#CC4(O)CCCCC4)cc3c(=O)c2cc1OC | · | -11 | 23 | · | 7 | -5 | · | ·
CC1=NN(c2ccccc2)C(=O)C1 | -3 | 89* | -3 | -6 | 4 | 87* | 3.1* | -11
O=C(Nc1nc(-c2ccccc2)cs1)c1ccccc1NS(=O)(=O)c1ccc(F)cc1 | -2 | 35* | 37* | 9 | 2 | 38* | 28* | -2 | Mtb FBA confirm=+;GDH-TPI counter-2=+
COc1cc2c(cc1OC)-c1c(OC)c(OC)cc3c1[C@H](C2)N(C)CC3 | 1 | 34* | 7 | -5 | -1 | 89* | 22* | 79*
c1cc(CNC23CC4CC(CC(C4)C2)C3)ccn1 | 23 | 1 | 3 | 1 | 4 | 16 | · | ·
Nn1cnnc1N/N=C/c1ccc(Cl)c([N+](=O)[O-])c1 | -7 | 59* | -12 | 4 | -3 | 99* | 25* | 10
CC1=NNC(=O)C1C(c1ccccc1)C1C(=O)NN=C1C (stereo unspecified) | 14 | 98* | · | -2 | · | · | 0.41* | ·
CC(=O)c1cc(O)c2ccccc2c1O | 24 | 70* | 1 | 1 | -1 | 37* | 6.9* | -9
O=C(Nc1ccc(F)cc1)OCc1cn(Cc2ccccc2Cl)nn1 | · | · | · | · | · | -3 | · | ·
COC(=O)CN1C(=O)C2(C(C#N)=C(N)Oc3c2c(C)nn3-c2ccccc2)c2ccccc21 (stereo unspecified) | 40 | 75* | -1 | 1 | 6 | 15 | 15* | ·
SMILES | VHR inh abs | RecA splice inh | FBA Mtb inh | SARS 3CLpro inh | GDH-TPI counter-1 | CCHF vOTU inh-1 | GFP chromo cs | CCHF vOTU inh-2 | others
CCOc1cc(C(c2c(C)[nH][nH]c2=O)c2c(C)[nH][nH]c2=O)ccc1OCc1ccc([N+](=O)[O-])cc1 | 20 | 99* | 4 | 7 | 9 | 10 | 0.33* | ·
Cc1cc(C(=O)NCCN2CCCCC2C)n(-c2ccccc2)n1 (stereo unspecified) | 11 | -4 | 7 | -2 | -2 | -4 | · | ·
COc1ccc(N/C=C2\CCc3ccccc3C2=O)cc1 | 3 | 71* | -7 | 34* | -3 | 34* | 19* | -12
COc1cccc(-c2cccc3c4c([nH]c23)[C@@H]2C[C@H]3[C@@H](C(=O)N2CC4)[C@H](C)ON3C)c1 | · | · | · | · | · | -2 | · | ·
COCCNC(=O)c1ccc(N2CC3CC(C2)c2cccc(=O)n2C3)c(NC(=O)c2ccc(C(C)(C)C)cc2)c1 (stereo unspecified) | · | · | -1 | · | -4 | -3 | · | ·
COc1ccc(/C=N\NC(=O)c2ccccc2Br)cc1COc1ccccc1 | 5 | 0 | -1 | 3 | 12 | -7 | · | ·
O=C1C=C(NCc2ccccc2)c2ccccc2C1=O | -13 | 92* | -2 | 4 | -10 | 64* | 0.86* | 89*
O=S(=O)(Nc1cc2nc3ccccc3nc2n1Cc1ccccc1)c1ccc(Cl)cc1 | -10 | 60* | 12 | 2 | 8 | 111* | 6.3* | 67*
O=C(N/N=C/c1ccc2c(c1)OCO2)c1cc(-c2ccccc2Cl)nc2ccccc12 | 1 | 6 | -1 | -2 | -4 | 3 | · | ·
COC(=O)C1C=C2c3cccc4[nH]cc(c34)CC2N(C)C1 (stereo unspecified) | 34 | · | · | -7 | · | · | · | ·
